A number with no mark means an inactive call. How the calls were made is not given here.
Each compound was assayed on HIV-1 nucleocapsid protein NCp7 (binding to TG oligonucleotide) (assay: HIV Nucleocapsid (AID 346;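 further: potency is for inhibitors that block NC binding and lower polarization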)). Settings: HIV-1 NC / fluorescein-TGTGTGTG probe, fluorescence polarization.
Procedure, shortened: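 Fluorescence polarization readout: labelled TG4xF oligo (10 nM) with 100 nM nucleocapsid protein, high-salt (250mM NaCl) Hepes pH 7.5 buffer containing zinc and fresh reducing agents. Compounds added by pin tool; incubation 1 hr, room temperature.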
Potency means the concentration at half of the fitted maximal effect.

Row | SMILES | Potency [µM]
1 | COc1ccc(-c2nc3cnc(N4CCN(C)CC4)nc3n(C)c2=O)cc1 | > 20
2 | O=C(c1ccncc1)N1CCC2(CCCN(c3cccc(-c4ccccc4)c3)C2)CC1 | > 20
3 | COc1ccccc1-c1cc(Nc2ccc(F)cc2)ncn1 | > 20
4 | COCC(=O)N1CCC2(CC1)CN(c1cccc(-c3ccccc3)c1)C2 | > 20
5 | N#Cc1cccc(NC(=O)N2CCCC3(CCN(C(=O)c4cc(C(F)(F)F)cc(C(F)(F)F)c4)CC3)C2)c1 | > 20
6 | Cc1cnc(CNc2ncncc2-c2ccoc2)cn1 | > 20
7 | CNc1nc(-c2ccccc2CN(C)C)nc2ccccc12 | > 20
8 | COc1ccccc1-c1cncnc1NCc1cnc(C)cn1 | > 20
9 | COCC(=O)N1CCC[C@@]2(CCN(Cc3ccccc3OC)C2)C1 | > 20
10 | Cc1cnc(CNc2ncncc2-c2ccc(C(=O)N(C)C)cc2)cn1 | > 20
11 | Cc1noc(C)c1-c1nc(N2CCOCC2)c2ccccc2n1 | > 20
12 | O=c1cnc2cnc(N3CCOCC3)nc2n1CCc1ccccc1 | > 20
13 | COc1ccc(CNc2ncncc2-c2ccc(N(C)C)cc2)c(OC)c1 | > 20
14 | COc1ccc(NC(=O)N2CC[C@@]3(CCCN(C(=O)c4cccn4C)C3)C2)cc1 | > 20
15 | O=S(=O)(c1ccccc1)N1CCC[C@@]2(CCN(Cc3nccs3)C2)C1 | > 20

— PubChem BioAssay (NCATS)
